# Sfp PPTase inh = blocks B. subtilis Sfp PPTase activity; Potency, µM, without a hit: largest response in the series, negative = inhibition, most hits filed as inhibitors; Biochemical Sfp PPTase activity, qHTS; actives 3.5% (n = 310,000);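 also: the enzyme is Sfp with the accession as filed and its product quenches rhodamine fluorescence; 0% = enzyme reaction without inhibitor and -100% = no enzyme wells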
#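 Fluorescence-quenching assay: 15 nM Sfp-PPTase preincubated 15 min at room temperature with compound, then 5 uM rhodamine-CoA and 12.5 uM BHQ-2-labelled YbbR peptide added. Fluorescence (ex 525/em 598 nm) read at start and after 30 min; difference gives rate.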
# ALOX12 inh = ALOX12 (human) lipoxygenase inhibition; P18054; purified 12hLO, xylenol orange hydroperoxide absorbance; Potency, µM (titrated, usually from 108 µM), inactives show at the highest dose activity change, negative = inhibition, hits mostly inhibitors; actives 1.1% (n = 580,000); AID 1671190; also: % is scaled to controls: 0 for no effect and ±100 for the full control effect
#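 Hydroperoxide product was detected by ferrous iron/xylenol orange as the 573 to 405 nm absorbance ratio. Arachidonic acid at 40 uM (final) was turned over for 30 min at room temperature by 150 nM human 12hLO, pH 7.0 Hepes buffer, after 15 min compound preincubation.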
# G9a inh = G9a (human) methyltransferase inhibition. G9a H3K9 monomethylation, AlphaScreen, 2 h. actives 8.8% (n = 350,000). AID 504332. Potency, µM (doses to about 102 µM), without a hit: at the top dose activity, negative = inhibition, actives largely listed as inhibitors. Q96KQ7; also: % is scaled to controls: 0 for no effect and ±100 for the full control effect; nearly all actives have a fitted effect of over 75% in size
#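 Using a bead-based AlphaScreen, monomethylated H3K9 product from 2 h room-temperature reactions (G9a 20 nM, peptide 500 nM, SAM 20 uM) was detected with 0.5 ug/mL rabbit anti-H3K9me1 antibody.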
# HP1b binding inh = inhibitors of HP1-beta chromodomain binding to methylated histone tails; AID 540317; P83916; AlphaScreen HP1-beta / biotin-H3K9me3 peptide binding; Potency, µM (doses to about 114 µM), inactives show top-dose activity change, negative = inhibition, most hits filed as inhibitors; actives 0.56% (n = 390,000); also: nearly all actives have a fitted effect of over 70% in size
#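 Compound inhibition of the preformed complex between 50 nM HP1-beta and 50 nM biotinylated H3K9me3 peptide was read by AlphaScreen. Buffer was PBS pH 7.4 with 0.01% Tween-20. Incubations ran 30 min at room temperature, with 10 ug/mL donor/acceptor beads.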
# JMJD2A Tudor = JMJD2A Tudor domain (human) inhibition; O75164; Potency, µM (highest dose often 114 µM), without a hit: at the top dose activity change, negative = inhibition, actives largely listed as inhibitors; AlphaScreen JMJD2A-Tudor / H3K4me3 peptide binding; actives 4.4% (n = 390,000); also: % is scaled to controls: 0 for no effect and ±100 for the full control effect; nearly all actives have a fitted effect of over 50% in size
# BAZ2B block = BAZ2B (human) inhibition; Q9UIF8; AlphaScreen BAZ2B-H3K14Ac peptide displacement; Potency, µM (doses to about 114 µM), without a hit: at the highest dose activity change, negative = inhibition, most hits filed as inhibitors; actives 4.4% (n = 360,000); AID 504333; also: % is scaled to controls: 0 for no effect and ±100 for the full control effect; nearly all actives have a fitted effect of over 60% in size
#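 In this displacement format the biotinylated H3(5-23) peptide acetylated at Lys14 serves as ligand at 50 nM, with BAZ2B at 50 nM in PBS pH 7.4 containing 0.01% Tween-20. Donor and acceptor beads are 10 ug/mL final.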
# * hit, by the source's call; ? = inconclusive; / = not tested or not shown; ! = not confirmed by another sample; [ ] = dose if it differs, or a comment. The list is not random: actives were taken first. Their share in the collection is about 8.7%. Calls follow the shape of the dose curve; as a rule, active = well fitted curve in the direction sought with a large enough effect; inconclusive = small, poorly fitted or top-dose-only effect, or another doubt; inactive = no such curve, though single readings can be large; an effect the other way counts as inactive or inconclusive. Potency is read from the fitted curve at half-maximal effect.
SMILES,Sfp PPTase inh,ALOX12 inh,G9a inh,HP1b binding inh,JMJD2A Tudor,BAZ2B block
CC(C(=O)Nc1ccccc1F)N1CCN(C)CC1 (stereo not drawn),?,/,?,/,/,50µM*
Oc1ccc(-c2nc(-c3ccc(Cl)cc3)cs2)cc1,/,14µM*,/,/,/,/
CC1CCN(C(=O)C(C)NCc2ccc(F)cc2)CC1 (stereo not drawn),-14%,?,7.1µM*,20%,10µM*,50µM*
CN(C)c1ccc(NC(=O)COC(=O)c2cc(=O)c3ccccc3o2)cc1,-6%,-10%,10µM*,38%,-15%,-31%
COc1cccc(C2Cn3nnc(-c4nc(-c5ccccc5Br)no4)c3CO2)c1 (stereo not drawn),/,15%,/,/,/,/
O=C(C1CC1)N(C1CCOCC1)C1CCN(S(=O)(=O)c2ccccc2)CC1,/,16%,/,/,/,/
COc1ccc(/C=N/n2c(-c3n[nH]c4c3CCC4)n[nH]c2=S)c(OC)c1OC,-20%,?,1.3µM*,?,4.5µM*,-10%
COCC(=O)Nc1ncc(S(=O)(=O)c2ccc([N+](=O)[O-])cc2)s1,8%,-2%,35µM*,7%,?,/
Cc1ccc(SCCC(=O)N2CCN(S(=O)(=O)c3ccc(Cl)s3)CC2)cc1,/,3%,/,/,/,/
COc1ccc(N2CCN(CCS(=O)(=O)c3cc(Cl)ccc3Cl)CC2)cc1,/,165%,-12%[2.33 µM],-22%,?,45µM*
CNC(=O)CSc1nnc(NC(=O)C2CC(=O)N(c3ccccc3OC)C2)s1 (stereo not drawn),50µM*,-29%,10µM*,50%,-9%,-7%
Nc1ccc2c(c1)C/C(=C/c1ccco1)C2=O,-65%,?,7.1µM*,-15%,-33%,?
O=C(COC(=O)c1ccccc1)NCc1ccco1,-20%,361%,-5%[59 µM],-12%,?,50µM*
CN(CC(=O)Nc1ccc(C#N)cc1)CC(=O)Nc1ccc(N2CCOCC2)cc1,4%,-15%,?,-7%,40µM*,11%
COCCc1ccc(OS(=O)(=O)c2c(C)c(Cl)cc(C)c2Cl)cc1,/,50%,/,/,/,/
CC1CCCN(C(=O)CCCn2c(=S)[nH]c3ccccc3c2=O)C1 (stereo not drawn),?,-4%,45µM*,30%,-15%,3%
Cc1[nH]ccc(=O)c1Oc1ncc(C(F)(F)F)cc1Cl,12%,-5%,56µM*,21%,-15%,-10%
Cc1ccc(S(=O)(=O)Nc2nnc(C(C)(C)C)s2)cc1,-56%,?,4.5µM*,-2%,-5%,-6%
C=CCNC(=S)NNC(=O)c1cccc(C)c1,/,40%,/,/,/,/
Oc1ccc(/C=N/N2CCOCC2)c(O)c1O,10µM*,66%,4µM*,-6%,22µM*,/
CC(=O)N[C@@H](CSC/C=C(\C)CCC=C(C)C)C(=O)O,45µM*!,-1%[12.5 µM],33%[59 µM],/,/,/
Cc1cc(C)nc(NS(=O)(=O)c2ccc(NC(=O)CN3C(=O)c4ccccc4C3=O)cc2)n1,19%,0%,?,/,/,-2%
COC(=O)c1ccc(CSc2nc(C(F)(F)F)c3c(c2C#N)CCC3)o1,56µM*,42%,21%[0.0925 µM],81%,21%,0%
CCOc1cccc(C(=O)Nc2scc(-c3ccccc3Cl)c2C(=O)OC)c1,/,19%,/,/,/,/
COc1cc(/C=C2/C(=O)N(c3ccc(C(=O)O)cc3)N=C2C)cc(OC)c1O,40µM*,76%,40µM*,?,-22%,?
SMILES,Sfp PPTase inh,ALOX12 inh,G9a inh,HP1b binding inh,JMJD2A Tudor,BAZ2B block
Cc1cc(NCCCN2CCOCC2)n2nc(C)c(-c3ccccc3)c2n1,1%,-21%,-7%,-14%,-32%,14%
COc1ccc([N+](=O)[O-])cc1/C=N/NC(=O)c1nonc1N,12%,-18%,5%,19%,-20%,0%
C=CCNc1oc(-c2ccc(OCC)cc2)nc1C#N,3%,11%,2%[59 µM],8%,-20%,-1%
CN(C)S(=O)(=O)c1ccc(C(=O)Nc2ccccc2SCCC#N)cc1,14µM*,?,5µM*,9%,-12%,/
CCOc1ccc(S(=O)(=O)NCc2ccco2)cc1C(C)C,/,-54%,/,/,/,/
CCc1nc(NCc2ccco2)c2oc3ccccc3c2n1,?,-10%,?,1%,-27%,79µM*
COc1ccc(CCNC(=O)COC(=O)c2ccccc2NCCO)cc1OC,/,-7%,50µM*,-3%,?,-7%
CN(c1ccc([N+](=O)[O-])cc1C(N)=O)C1CCCCC1,14%,-25%,-34%,20%,-13%,79µM*
CCn1cnnc1CC1CCN(C(=O)CCC(=O)n2nc(C)c3ccccc32)CC1,/,40%,/,/,/,/
O=C(/C=C/c1cccc2cccnc12)OCc1cc(-c2ccc(Cl)cc2)no1,/,2%,/,/,/,/
COc1ccc(-c2nc(C)nc3c2CCN([S+](=O)([O-])c2ccccc2)CC3)cc1,/,29%,/,/,/,/
COc1ccccc1-c1nc(-c2cc3ccccc3nc2OC)no1,/,-2%,/,/,/,/
O=C(Nc1ccc([N+](=O)[O-])cn1)c1cc(-c2cccc(Br)c2)nc2ccccc12,6%,-20%,?,-14%,-34%,-30%
O=C(CSc1nnnn1C1CCCCC1)Nc1ccccc1F,22%,-8%,/,49%,-3%,-28%
O=C(O)c1cccnc1SCC(=O)N1CCCCCC1,5%,1%,50µM*,52%,-18%,0%
C1CC(C2CCN(C3CCOCC3)CC2)CN1 (stereo not drawn),/,67%,/,/,/,/
O=C(C1=NN[C@@H]2C(=O)N(c3cccc(F)c3)C(=O)[C@H]12)c1ccc2ccccc2n1,19%,7%,?,46%,-26%,-37%
COc1ccccc1N1CCN(C(=O)c2ccccc2SCC(=O)N2CCCC2)CC1,/,-12%,79µM*,35%,-19%,13%
CCOc1ccccc1Nc1nnc(SCC(=O)Nc2ccc3[nH]c(=O)[nH]c3c2)s1,-16%,-28%,-108%[59 µM],37%,-24%,-12%
CO/N=C(\C(=O)N[C@@H]1C(=O)N2C(C(=O)O)=C(COC(C)=O)CS[C@H]12)c1csc(N)n1,?,/,11µM*,/,/,/
COc1cc(/C=N/NC(=O)c2cc(O)cc(O)c2)ccc1OC(=O)c1ccccc1,-12%,12%,8.9µM*,28µM*,22µM*,11µM*
CC(C)(C)C(=O)c1sc2nc(-c3cccs3)cc(C(F)(F)F)c2c1N,22µM*,-30%,?,173%,43%,23%
Brc1cccc(-c2nc(-c3cccnc3)no2)c1,/,-15%,/,/,/,/
CCCC(NC(=O)CCc1c(C)c2cc3c(C)c(C)oc3cc2oc1=O)C(=O)NC(Cc1ccc(Cl)cc1)C(=O)O (stereo not drawn),/,31%,/,/,/,/
O=C(Nc1ccc2nccnc2c1)Nc1ccccc1Cl,?,0%,?,22%,20µM*,-13%

# Bioassay records: PubChem, National Center for Advancing Translational Sciences (NCATS)
